# Measurements taken from PubChem BioAssay.
# Results filed as inconclusive are left out. Active and inactive are the calls of the source.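 How the source made its calls, unless noted: active means normalized viability below 100% at a tested concentration; inactive means the rest.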
# Columns and labels:
# [1] = viability loss in pontine glioma line – cell-based, SU-DIPG-XVII, MIPE5.0, CellTiter-Glo, qHTS, dose response (AID 1347060; cut-off not given, nearly all actives have AC50 up to about 26 µM;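 on AC50: cells exposed to compound for 48 hours before viability readout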); details: CellTiter-Glo ATP luminescence
# [2] = viability loss in pontine glioma line – cell-based, SU-DIPG-XIII, MIPE4.0, CellTiter-Glo, qHTS, dose response (AID 1347061; cut-off not given, nearly all actives have AC50 up to about 37 µM;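 further: cells exposed to compound for 48 hours before readout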); details: CellTiter-Glo ATP luminescence
# [3] = viability loss in pontine glioma line – cell-based, JHH-DIPG-1, MIPE4.0, CellTiter-Glo, qHTS, dose response (AID 1347062; cut-off not given, nearly all actives have AC50 up to about 27 µM;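 on AC50: cells exposed to compound for two days before readout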); details: JHH-DIPG-1 viability, CellTiter-Glo ATP luminescence
# [4] = viability loss in pontine glioma line – cell-based, SU-DIPG-IV, MIPE4.0, CellTiter-Glo, qHTS, dose response (AID 1347063; cut-off not given, nearly all actives have AC50 up to about 30 µM;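 further: compound exposure lasted 48 hours before the viability readout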); details: CellTiter-Glo ATP luminescence
# [5] = viability loss in pontine glioma line – cell-based, SU-DIPG-XIII, MIPE5.0, CellTiter-Glo, qHTS, dose response (AID 1347064; cut-off not given, nearly all actives have AC50 up to about 23 µM;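 on AC50: cells exposed to compound for 48 hours before the viability read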); details: CellTiter-Glo ATP luminescence
# [6] = viability loss in pontine glioma line – cell-based, SU-DIPG-XXV, MIPE5.0, CellTiter-Glo, qHTS, dose response (AID 1347065; cut-off not given, nearly all actives have AC50 up to about 26 µM;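 further: cells exposed to compound for 48 hours before ATP readout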); details: CellTiter-Glo ATP luminescence
# [7] = growth inhibition of DIPG cells – cell-based, MIPE4.0 library, CellTiter-Glo luminescence, qHTS (AID 1347066; cut-off not given, nearly all actives have AC50 up to about 30 µM;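 further: cells exposed to compound for 48 hours before readout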); details: SU-DIPG-VI viability, CellTiter-Glo ATP luminescence
# [8] = JHH-DIPG-1 glioma cell viability, MIPE5.0 library, CellTiter-Glo luminescence, qHTS (AID 1347067; cut-off not given, nearly all actives have AC50 up to about 26 µM;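 further: cells exposed to compound for 48 hours before readout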); details: JHH-DIPG-1 glioma viability, CellTiter-Glo ATP luminescence
# [9] = growth inhibition of DIPG cells – cell-based, MIPE5.0 library, qHTS (AID 1347068; cut-off not given, nearly all actives have IC50 up to about 30 µM;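 on IC50: cells exposed to compound for 48 hours before viability readout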); details: SU-DIPG-XXV viability
# [10] = viability loss with induced miR-34 in A549 – imaging, A549 dox-inducible miR-34, nuclei and caspase counts, primary screen (AID 1347080;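 active means compounds whose cell count with miR-34 switched on is under 0.7 times the count with it off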); details: A549 miR-34 inducible, Hoechst nuclei count, 48 h
# [11] = MELAS cybrid and Rieske KO viability enhancers – cell-based, MELAS cybrids, Rieske KO mouse fibroblasts, CellTiter-Glo, primary screen (AID 1508586;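 active means mean z-score across replicates of 1.96 or higher in either the MELAS or the Rieske mutant cell line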;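 further: z relative to plate mean and SD of compound and empty wells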); details: low glucose
# [12] = compounds altering HSF1 focus formation in cells – imaging, Selleck Cancer Library (AID 1347162; in the data active means plate-normalised HSF1 focus index below about 0.46); details: human cells, HSF1 nuclear foci imaging, at 10 µM; SSMD: measured here: HSF1 foci SSMD mean; cell count: measured here: cell number; plate-normalised HSF1 focus index: stronger effect = lower value
# [13] = drug combination growth inhibition, ovarian cancer – cell-based, oncology-focused library, rucaparib conditional, profiling panel (AID 1508598); details: patient-derived ovarian cancer cells, CellTiter-Glo viability, 144 h, stronger effect = lower value
# [14] = growth inhibition, single agent or in combination, cell-based, chromothripsis tumors, cisplatin or BGB combos (AID 1671449; in the data active means inhibition above about 80%;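 further: cells exposed for 96 hours; 0% = vehicle DMSO and 100% = killing by high DMSO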); details: LFS_MB_P medulloblastoma cells
# [15] = growth inhibition, single agent and combos, cell-based, chromothripsis tumors, cisplatin or BGB combos (AID 1671450; in the data active means inhibition above about 80%;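 further: cells exposed to compound for four days; 0% = vehicle DMSO and 100% = cell killing by high DMSO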); details: HDN33 neuroblastoma cells, stronger effect = higher value
# [16] = growth inhibition, single agents and combos, ICB984, cell-based, cisplatin or BGB combos, synergistic combos for chromothripsis tumors (AID 1671451; call rule not given here;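 further: cells exposed for 96 hours before readout; 0% = vehicle DMSO and 100% = killing by high DMSO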); details: ICB984 medulloblastoma cells, drug combinations, stronger effect = higher value
# [17] = growth inhibition, single agents and combos, HTB85, cell-based, BGB or cisplatin IC20 combos, synergistic combos for chromothripsis tumors (AID 1671453; in the data active means inhibition above about 80%;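 further: cells exposed for 96 hours before readout; 0% = vehicle DMSO and 100% = high DMSO killing control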); details: HTB85 osteosarcoma cells, drug combinations, stronger effect = higher value
# [18] = growth inhibition, MDA-MB-436, cell-based, BGB or cisplatin combos, synergistic combos for chromothripsis tumors (AID 1671458; call rule not given here;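 further: cells exposed for 96 hours; 0% = vehicle DMSO and 100% = killing by high DMSO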); details: MDA-MB-436 breast carcinoma growth inhibition, drug combinations, stronger effect = higher value
# [19] = BT084 cell growth, single and combined drugs, ICGC_MB145, cisplatin and BGB IC40 combos (AID 1671461; in the data active means inhibition above about 80%;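 further: cells exposed to drugs for 96 hours; 0% = vehicle DMSO and 100% = high DMSO full killing control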); details: BT084 medulloblastoma cells, drug combinations, stronger effect = higher value
# [20] = RCMB18 cell growth, single agent and combined, cisplatin and BGB IC40 combos (AID 1671462; in the data active means inhibition above about 80%;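 further: cells exposed to compound for four days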); details: RCMB18 medulloblastoma cells, stronger effect = higher value
# [21] = stronger effect = lower value, cell number ratio, induced over uninduced
# [22] = measured here: relative caspase fold change +Dox/-Dox
# [23] = measured here: total cells with miR-34 induction, stronger effect = lower value
# [24] = measured here: total cells without miR-34 induction
# [25] = MELAS cybrid survival, CellTiter-Glo 48 h, stronger effect = higher value
# [26] = Rieske KO mouse fibroblast survival, CellTiter-Glo 72 h
smiles,measurement,setting,value
O=C(Nc1c(Cl)cncc1Cl)c1ccc(OC(F)F)c(OCC2CC2)c1,outcome,[1],inactive
same,outcome,[2],inactive
same,outcome,[3],inactive
same,outcome,[4],inactive
same,outcome,[5],inactive
same,outcome,[6],inactive
same,outcome,[7],inactive
same,outcome,[8],inactive
same,outcome,[9],inactive
same,fold change,[10]; [21],0.886 (inactive)
same,fold change,[10]; [22],1.06
same,cell count,[10]; [23],8020
same,cell count,[10]; [24],9050
same,z-score,[11]; [25],-0.193 (inactive)
same,z-score,[11]; [26],-1.74
Nc1ccc(-c2ccc3ncc4ccc(=O)n(-c5cccc(C(F)(F)F)c5)c4c3c2)cn1,AC50,[1],93.4 nM (active)
same,AC50,[2],132 nM (active)
same,AC50,[3],74.3 nM (active)
same,AC50,[4],33.2 nM (active)
same,AC50,[5],23.5 nM (active)
same,AC50,[6],20.9 nM (active)
same,AC50,[7],187 nM (active)
same,AC50,[8],166 nM (active)
same,IC50,[9],235 nM (active)
same,fold change,[10]; [21],1 (inactive)
same,fold change,[10]; [22],1.14
same,cell count,[10]; [23],1420
same,cell count,[10]; [24],1410
same,SSMD,[12],2.81
same,cell count,[12],6780
same,plate-normalised HSF1 focus index,[12],1.15 (inactive)
same,z-score,[11]; [25],3.27 (active)
same,z-score,[11]; [26],-0.678
same,viability,"[13]; at 0.000305 µM, OCI-C5x cells, with rucaparib 10 µM, 100% = cells with rucaparib alone",117% (inactive)
same,viability,"[13]; at 0.000305 µM, OCI-C5x cells, without rucaparib",112% (inactive)
same,viability,"[13]; at 0.000305 µM, OCI-P5x cells, with rucaparib 20 µM, 100% = cells with rucaparib alone",87.4% (active)
same,viability,"[13]; at 0.000305 µM, OCI-P5x cells, without rucaparib",87.8% (active)
same,viability,"[13]; at 0.00122 µM, OCI-C5x cells, with rucaparib 10 µM, 100% = cells with rucaparib alone",107% (inactive)
same,viability,"[13]; at 0.00122 µM, OCI-C5x cells, without rucaparib",119% (inactive)
same,viability,"[13]; at 0.00122 µM, OCI-P5x cells, with rucaparib 20 µM, 100% = cells with rucaparib alone",89.2% (active)
same,viability,"[13]; at 0.00122 µM, OCI-P5x cells, without rucaparib",90.5% (active)
same,viability,"[13]; at 0.00488 µM, OCI-C5x cells, with rucaparib 10 µM, 100% = cells with rucaparib alone",118% (inactive)
same,viability,"[13]; at 0.00488 µM, OCI-C5x cells, without rucaparib",83.6% (active)
same,viability,"[13]; at 0.00488 µM, OCI-P5x cells, with rucaparib 20 µM, 100% = cells with rucaparib alone",79.7% (active)
same,viability,"[13]; at 0.00488 µM, OCI-P5x cells, without rucaparib",60.8% (active)
same,viability,"[13]; at 0.0195 µM, OCI-C5x cells, with rucaparib 10 µM, 100% = cells with rucaparib alone",113% (inactive)
same,viability,"[13]; at 0.0195 µM, OCI-C5x cells, without rucaparib",72% (active)
same,viability,"[13]; at 0.0195 µM, OCI-P5x cells, with rucaparib 20 µM, 100% = cells with rucaparib alone",70.7% (active)
same,viability,"[13]; at 0.0195 µM, OCI-P5x cells, without rucaparib",49.8% (active)
same,viability,"[13]; at 0.0781 µM, OCI-C5x cells, with rucaparib 10 µM, 100% = cells with rucaparib alone",109% (inactive)
same,viability,"[13]; at 0.0781 µM, OCI-C5x cells, without rucaparib",92.2% (active)
same,viability,"[13]; at 0.0781 µM, OCI-P5x cells, with rucaparib 20 µM, 100% = cells with rucaparib alone",77.9% (active)
same,viability,"[13]; at 0.0781 µM, OCI-P5x cells, without rucaparib",63.5% (active)
same,viability,"[13]; at 0.313 µM, OCI-C5x cells, with rucaparib 10 µM, 100% = cells with rucaparib alone",109% (inactive)
same,viability,"[13]; at 0.313 µM, OCI-C5x cells, without rucaparib",89.4% (active)
same,viability,"[13]; at 0.313 µM, OCI-P5x cells, with rucaparib 20 µM, 100% = cells with rucaparib alone",73.5% (active)
same,viability,"[13]; at 0.313 µM, OCI-P5x cells, without rucaparib",65.9% (active)
same,viability,"[13]; at 1.25 µM, OCI-C5x cells, with rucaparib 10 µM, 100% = cells with rucaparib alone",62.2% (active)
same,viability,"[13]; at 1.25 µM, OCI-C5x cells, without rucaparib",70.5% (active)
same,viability,"[13]; at 1.25 µM, OCI-P5x cells, with rucaparib 20 µM, 100% = cells with rucaparib alone",67.9% (active)
same,viability,"[13]; at 1.25 µM, OCI-P5x cells, without rucaparib",54.1% (active)
same,viability,"[13]; at 5 µM, OCI-C5x cells, with rucaparib 10 µM, 100% = cells with rucaparib alone",33.1% (active)
same,viability,"[13]; at 5 µM, OCI-C5x cells, without rucaparib",29.5% (active)
same,viability,"[13]; at 5 µM, OCI-P5x cells, with rucaparib 20 µM, 100% = cells with rucaparib alone",10.8% (active)
same,viability,"[13]; at 5 µM, OCI-P5x cells, without rucaparib",14.6% (active)
same,inhibition,"[14]; at 0.5 µM, stronger effect = higher value",5.33% (inactive)
same,inhibition,"[14]; measured here: combination with BGB IC20, at 0.005 µM",-20%
same,inhibition,"[14]; measured here: combination with BGB IC40, at 0.005 µM",59.9%
same,inhibition,"[14]; measured here: combination with BGB IC40, at 0.05 µM",-36.1%
same,inhibition,"[14]; measured here: combination with cisplatin, at 0.5 µM, stronger effect = higher value",3.19%
same,inhibition,"[14]; measured here: combination with cisplatin, at 5 µM, stronger effect = higher value",92.6%
same,inhibition,"[15]; BGB combo, at 5 µM",89.3%
same,inhibition,[15]; at 0.5 µM,32.1% (inactive)
same,inhibition,"[15]; cisplatin combo, at 5 µM",93.5%
same,inhibition,"[15]; measured here: with BGB IC20 combination, at 0.5 µM",14.7%
same,inhibition,"[15]; measured here: with cisplatin IC20 combination, at 0.5 µM",43.5%
same,inhibition,"[15]; single agent, at 5 µM",91.8%
same,inhibition,"[16]; BGB IC20 combo, at 0.005 µM",18.5%
same,inhibition,"[16]; BGB IC40 combo, at 0.005 µM",13.6%
same,inhibition,"[16]; BGB IC40 combo, at 0.05 µM",80.5%
same,inhibition,[16]; at 0.5 µM,-14.5% (inactive)
same,inhibition,"[16]; cisplatin combo, at 0.05 µM",79.9%
same,inhibition,"[16]; cisplatin combo, at 0.5 µM",-13.5%
same,inhibition,"[16]; cisplatin combo, at 5 µM",-13.1%
same,inhibition,"[16]; measured here: 5 uM single agent, at 5 µM",-7.65%
same,inhibition,[17]; at 0.5 µM,27.1% (inactive)
same,inhibition,"[17]; measured here: with BGB IC20, at 0.5 µM",35.5%
same,inhibition,"[17]; measured here: with BGB IC20, at 5 µM",78%
same,inhibition,"[17]; measured here: with cisplatin IC20, at 0.5 µM",16.8%
same,inhibition,"[17]; measured here: with cisplatin IC20, at 5 µM",94.9%
same,inhibition,"[17]; single agent, at 5 µM",79.3%
same,inhibition,[18]; at 0.5 µM,12% (inactive)
same,inhibition,"[18]; measured here: BGB combination, at 0.5 µM",0.276%
same,inhibition,"[18]; measured here: BGB combination, at 5 µM",32.6%
same,inhibition,"[18]; measured here: cisplatin combination, at 0.5 µM",-4.07%
same,inhibition,"[18]; measured here: cisplatin combination, at 5 µM",57.7%
same,inhibition,[19]; at 0.5 µM,21.2% (inactive)
same,inhibition,"[19]; cisplatin combination, at 0.5 µM",28.2%
same,inhibition,"[19]; cisplatin combination, at 5 µM",33.5%
same,inhibition,"[19]; measured here: BGB IC40 combination 0.05 uM, at 0.05 µM",-29.9%
same,inhibition,"[19]; single agent, at 5 µM",41.3%
same,inhibition,[20]; at 0.5 µM,16.5% (inactive)
same,inhibition,"[20]; cisplatin combo, at 5 µM",59.1%
same,inhibition,"[20]; measured here: BGB IC40 combination, at 0.05 µM",-1.59%
same,inhibition,"[20]; measured here: combination with cisplatin, at 0.5 µM",23.5%
same,inhibition,"[20]; single agent, at 5 µM",62.1%
